PubChem BioAssay (NCATS)
Inconclusive results are not listed. Calls of active or inactive are those of the source. Unless noted, calls follow the shape of the dose curve; as a rule, active = well fitted inhibition curve with a large enough effect; inconclusive = small, poorly fitted or top-dose-only effect; inactive = flat fitted curve, though single readings scatter.

What was measured:
[1] = qHTS drug screen for cell cycle checkpoint inhibitors in PARPi-resistant BRCA-mutant ovarian cancer cell lines. (AID 1963452; calls by dose curve); conditions: PEO1/OlaR viability, CellTiter-Glo luminescence, 96 h; for Z-AUC: stronger effect = lower value
Procedure, shortened: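 PEO1, PEO4 and PEO1/OlaR ovarian cancer cells, 600 per well, exposed 96 h at 37C to a dilution series. Viability read by CellTiter-Glo luminescence, normalized to DMSO and empty wells; activity summarized as Z-AUC.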

[2] = qHTS for identification of novel therapeutic agents for treatment of microphthalmiaassociated transcription factor (MiT) renal cell carcinoma (RCC) (AID 1963991; calls by dose curve;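 as to z-score: curves scaled with 100% = DMSO viability and 0% = empty wells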); conditions: CellTiter-Glo, 48 h; for z-score: stronger effect = lower value; for Potency: active = Z-AUC below -0.8 in all three lines
Procedure, shortened: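 UOK109/UOK124/UOK145 (TFE3 fusions, three partners); 500 cells/well; MIPE v4.0, 1912 cpds, 11 conc.; 48 h, 37 C; CellTiter-Glo, 15 min RT; lum. Norm.: DMSO 100%, empty 0%.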

[3] = qHTS profiling for inhibitors of Plasmodium falciparum proliferation (AID 504749); also: nearly all actives have a fitted effect of over 60% in size;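 as to activity, negative = inhibition: 0% = DMSO vehicle and full inhibition = artemisinin control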; conditions: P. falciparum in erythrocytes, SYBR Green DNA, 72 h
Procedure, shortened: (§1)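 Each compound contacts P. falciparum-infected red blood cells for 72 h at 37 C; lysis buffer (Tris, EDTA, saponin, Triton X, SYBR Green I) is added and fluorescence measured next morning; values normalized to controls.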

7G8 = test: as above; conditions: P. falciparum in erythrocytes, SYBR Green DNA, 72 h; series mostly up to 28.7 µM
Procedure, shortened: as §1

AA1029 = test: as above; conditions: P. falciparum in erythrocytes, SYBR Green DNA, 72 h; series mostly up to 28.7 µM
Procedure, shortened: as §1

AS120 = test: as above; conditions: P. falciparum in erythrocytes, SYBR Green DNA, 72 h; series mostly up to 28.7 µM
Procedure, shortened: as §1

ATS189 = test: as above; conditions: P. falciparum in erythrocytes, SYBR Green DNA, 72 h; series mostly up to 28.7 µM
Procedure, shortened: as §1

ATS95 = test: as above; conditions: P. falciparum in erythrocytes, SYBR Green DNA, 72 h; series mostly up to 28.7 µM
Procedure, shortened: as §1

C2A = test: as above; conditions: P. falciparum in erythrocytes, SYBR Green DNA, 72 h; series mostly up to 28.7 µM
Procedure, shortened: as §1

CP185 = test: as above; conditions: P. falciparum in erythrocytes, SYBR Green DNA, 72 h; series mostly up to 28.7 µM
Procedure, shortened: as §1

CP191 = test: as above; conditions: P. falciparum in erythrocytes, SYBR Green DNA, 72 h; series mostly up to 28.7 µM
Procedure, shortened: as §1

CP192 = test: as above; conditions: P. falciparum in erythrocytes, SYBR Green DNA, 72 h; series mostly up to 28.7 µM
Procedure, shortened: as §1

CP194 = test: as above; conditions: P. falciparum in erythrocytes, SYBR Green DNA, 72 h; series mostly up to 28.7 µM
Procedure, shortened: as §1

CP201 = test: as above; conditions: P. falciparum in erythrocytes, SYBR Green DNA, 72 h; series mostly up to 28.7 µM
Procedure, shortened: as §1

CP211 = test: as above; conditions: P. falciparum in erythrocytes, SYBR Green DNA, 72 h; series mostly up to 28.7 µM
Procedure, shortened: as §1

CP215 = test: as above; conditions: P. falciparum in erythrocytes, SYBR Green DNA, 72 h; series mostly up to 28.7 µM
Procedure, shortened: as §1

3D7 = test: as above; conditions: P. falciparum in erythrocytes, SYBR Green DNA, 72 h; series mostly up to 28.7 µM
Procedure, shortened: as §1

[4] = measured here: PEO1 parental Z-AUC
[5] = TFE3-RCC UOK109 viability, measured here: UOK109 Z-AUC
[6] = TFE3-RCC viability, measured here: UOK124 Z-AUC
[7] = TFE3-RCC viability, measured here: UOK145 Z-AUC
[8] = at 12.8 µM (top of the series), parasite line A
[9] = at 28.7 µM (top of the series), parasite line A
[10] = at 28.7 µM (top of the series), parasite line B
Potency is read from the fitted curve at half-maximal effect.

## COc1ccc(Cc2ccc(NC(N)=O)cc2)cc1-c1cccc(Cl)c1
[1]
  Z-AUC: 0.65 (inactive)
[1]; [4]
  Z-AUC: -0.098
[1]; measured here: PEO4 Z-AUC
  Z-AUC: 0.315
[2]; [5]
  z-score: 0.762
[2]; [6]
  z-score: 0.853
[2]; [7]
  z-score: 0.582

## O=C(O)c1ccccc1C(=O)Nc1ccc(-c2ccccc2)cc1
[1]
  Z-AUC: 1.24 (inactive)
[1]; [4]
  Z-AUC: 0.724
[1]; measured here: PEO4 Z-AUC
  Z-AUC: 0.552
[2]; [5]
  z-score: 0.921
[2]; [6]
  z-score: 0.86
[2]; [7]
  z-score: 0.469

## CCc1ccc(C=C2SC(=S)NC2=O)cc1
[2]; [5]
  z-score: -0.104
[2]; [6]
  z-score: 0.457
[2]; [7]
  z-score: -0.976

## O=C1c2ccccc2-[n+]2ccc3c([nH]c4ccccc43)c21
[1]
  Z-AUC: -1.18 (inactive)
[1]; [4]
  Z-AUC: -1.75
[1]; measured here: PEO4 Z-AUC
  Z-AUC: -2.31
[2]; TFE3-RCC UOK109 viability
  Potency: 1.66 µM (active)
[2]; [5]
  z-score: -1.69
[2]; [6]
  z-score: -2.04
[2]; [7]
  z-score: -1.7

## COc1cc2nc(-c3ccc(N4CCN(C)CC4)cc3)nc(NCCN3CCOCC3)c2cc1OC
[1]
  Z-AUC: -0.0476 (inactive)
[1]; [4]
  Z-AUC: -0.00961
[1]; measured here: PEO4 Z-AUC
  Z-AUC: -0.573
[2]; TFE3-RCC UOK109 viability
  Potency: 1.18 µM (active)
[2]; [5]
  z-score: -1.15
[2]; [6]
  z-score: -1.85
[2]; [7]
  z-score: -1.4

## COc1ccc(Cc2nccc3cc(OC)c(OC)cc23)cc1OC
[1]
  Z-AUC: -1.7 (inactive)
[1]; [4]
  Z-AUC: -1.2
[1]; measured here: PEO4 Z-AUC
  Z-AUC: 0.243
[3]; [8]
  activity, negative = inhibition: 0.631% (inactive)
[3]; at 12.8 µM (top of the series), parasite line B
  activity, negative = inhibition: 6.88% (inactive)
7G8
  Potency: inactive
AA1029
  outcome: inactive
AS120
  Potency: inactive
ATS189
  Potency: inactive
ATS95
  outcome: inactive
C2A
  outcome: inactive
CP185
  outcome: inactive
CP191
  Potency: inactive
CP192
  Potency: inactive
CP194
  Potency: inactive
CP201
  outcome: inactive
CP211
  Potency: inactive

## CC(C)(C)COc1ccc(-n2cc(C(=O)O)cn2)cc1C#N
[2]; [5]
  z-score: 1.01
[2]; [6]
  z-score: 0.953
[2]; [7]
  z-score: 0.498

## CC1=C(/C=C/C(C)=C/C=C/C(C)=C/C(=O)Nc2ccc(O)cc2)C(C)(C)CCC1
[1]
  Z-AUC: 0.685 (inactive)
[1]; [4]
  Z-AUC: 0.437
[1]; measured here: PEO4 Z-AUC
  Z-AUC: 0.121
[3]; parasite line A
  Potency: 11.2 µM (active)
[3]; parasite line B
  Potency: 10 µM (active)
7G8
  Potency: 8.91 µM (active)
AS120
  Potency: 10 µM (active)
ATS189
  Potency: 7.94 µM (active)
CP191
  Potency: 7.94 µM (active)
CP192
  Potency: 9.53 µM (active)
CP194
  Potency: 13.5 µM (active)
CP211
  Potency: 10.7 µM (active)
CP215
  Potency: 10.7 µM (active)

## Nc1ncnc2c1ncn2[C@@H]1O[C@@H](CO)[C@H](O)[C@H]1O
[2]; [5]
  z-score: 0.834
[2]; [6]
  z-score: 0.529
[2]; [7]
  z-score: 0.73

## COc1ccc(-c2nc(N3CCOCC3)c3sc(CN(C)c4ncc(C(=O)NO)cn4)cc3n2)cn1
[1]
  Potency: 0.0616 µM (active)
[1]; [4]
  Z-AUC: -1.63
[1]; measured here: PEO4 Z-AUC
  Z-AUC: -1.69
[2]; TFE3-RCC UOK109 viability
  Potency: 0.0264 µM (active)
[2]; [5]
  z-score: -3.18
[2]; [6]
  z-score: -4.67
[2]; [7]
  z-score: -3.65

## CC/C(=C(\c1ccccc1)c1ccc(OCCN(C)C)cc1)c1ccccc1
[1]
  Z-AUC: -0.344 (inactive)
[1]; [4]
  Z-AUC: -0.716
[1]; measured here: PEO4 Z-AUC
  Z-AUC: -0.672
7G8
  Potency: 12.6 µM (active)
CP192
  Potency: inactive

## Clc1ccc(Cn2c(CN3CCCC3)nc3ccccc32)cc1
[1]
  Z-AUC: 1.16 (inactive)
[1]; [4]
  Z-AUC: 0.912
[1]; measured here: PEO4 Z-AUC
  Z-AUC: 1.11
[3]; [8]
  activity, negative = inhibition: 5.36% (inactive)
3D7
  outcome: inactive
7G8
  Potency: 3.16 µM (active)
AA1029
  outcome: inactive
AS120
  Potency: inactive
ATS189
  Potency: inactive
ATS95
  outcome: inactive
C2A
  outcome: inactive
CP185
  outcome: inactive
CP191
  Potency: inactive
CP192
  Potency: inactive
CP194
  Potency: inactive
CP201
  outcome: inactive
CP211
  Potency: inactive

## CC(=Cc1ccccc1)C=C1SC(=S)N(CC(=O)O)C1=O
[2]; [5]
  z-score: 1.2
[2]; [6]
  z-score: 1.04
[2]; [7]
  z-score: 0.683

## CC(=O)O[C@]1(C(C)=O)CC[C@H]2[C@@H]3C=C(Cl)C4=CC(=O)[C@@H]5C[C@@H]5[C@]4(C)[C@H]3CC[C@@]21C
[1]
  Z-AUC: 0.151 (inactive)
[1]; [4]
  Z-AUC: 0.0304
[1]; measured here: PEO4 Z-AUC
  Z-AUC: 0.0664
7G8
  Potency: 11.2 µM (active)
ATS189
  Potency: inactive
CP185
  outcome: inactive

## OC[C@H]1O[C@@H](n2cnc3c2NC=NC[C@@H]3O)C[C@H]1O
[2]; [5]
  z-score: 0.518
[2]; [6]
  z-score: 0.532
[2]; [7]
  z-score: 0.196

## CO[C@H]1C=CO[C@@]2(C)Oc3c(C)c(O)c4c(O)c(c5c(c4c3C2=O)NC2(CCN(CC(C)C)CC2)N=5)=NC(=O)C(C)=CC=C[C@H](C)[C@H](O)[C@@H](C)[C@@H](O)[C@@H](C)[C@H](OC(C)=O)[C@H]1C
[2]; [5]
  z-score: 0.267
[2]; [6]
  z-score: 0.0618
[2]; [7]
  z-score: 0.486

## COc1ncc(-c2ccc3nccc(-c4ccnnc4)c3c2)cc1NS(=O)(=O)c1ccc(F)cc1F
[1]
  Potency: 0.174 µM (active)
[1]; [4]
  Z-AUC: -2.06
[1]; measured here: PEO4 Z-AUC
  Z-AUC: -1.99
[2]; TFE3-RCC UOK109 viability
  Potency: 33.2 µM (active)
[2]; [5]
  z-score: -3.1
[2]; [6]
  z-score: -1.24
[2]; [7]
  z-score: -3.12

## C[C@H]1[C@H](NC(=O)C(=NOC(C)(C)C(=O)O)c2csc(N)n2)C(=O)N1S(=O)(=O)O
[2]; [5]
  z-score: 1.25
[2]; [6]
  z-score: 0.648
[2]; [7]
  z-score: 1.65

## O=C(NC1CCOCC1)c1ccc(-c2cc(-c3cn[nH]c3-c3ccccn3)ccn2)cc1
[1]
  Z-AUC: 0.761 (inactive)
[1]; [4]
  Z-AUC: 0.819
[1]; measured here: PEO4 Z-AUC
  Z-AUC: 0.929
[2]; [5]
  z-score: 0.905
[2]; [6]
  z-score: 1.11
[2]; [7]
  z-score: 0.561

## CC(=O)N[C@@H](CS)C(=O)O
[1]
  Z-AUC: 0.621 (inactive)
[1]; [4]
  Z-AUC: 0.869
[1]; measured here: PEO4 Z-AUC
  Z-AUC: 0.504
[3]; [9]
  activity, negative = inhibition: -3.7% (inactive)
[3]; [10]
  activity, negative = inhibition: 16.4% (inactive)
3D7
  outcome: inactive
7G8
  Potency: inactive
AA1029
  outcome: inactive
AS120
  Potency: inactive
ATS189
  Potency: inactive
ATS95
  outcome: inactive
C2A
  outcome: inactive
CP185
  outcome: inactive
CP191
  Potency: inactive
CP192
  Potency: inactive
CP194
  Potency: inactive
CP201
  outcome: inactive
CP211
  Potency: inactive
CP215
  Potency: inactive

## O=C(O)c1c(Cl)c(Cl)c(Cl)c(Cl)c1-c1c2cc(I)c(=O)c(I)c-2oc2c(I)c(O)c(I)cc12
[1]
  Z-AUC: 0.15 (inactive)
[1]; [4]
  Z-AUC: 0.353
[1]; measured here: PEO4 Z-AUC
  Z-AUC: 0.104
[3]; [9]
  activity, negative = inhibition: 1.68% (inactive)
[3]; [10]
  activity, negative = inhibition: 2.35% (inactive)
3D7
  outcome: inactive
7G8
  Potency: inactive
AA1029
  outcome: inactive
AS120
  Potency: inactive
ATS189
  Potency: inactive
ATS95
  outcome: inactive
C2A
  outcome: inactive
CP185
  outcome: inactive
CP191
  Potency: inactive
CP192
  Potency: inactive
CP194
  Potency: inactive
CP201
  outcome: inactive
CP211
  Potency: inactive
CP215
  Potency: inactive
